Measured values reported in ChEMBL document CHEMBL4513146, “CO-ADD screening of Karazin Kharkiv National University (Ukraine) compounds”.
Results with a measured potency or affinity are listed apart.

Columns and labels:
Staphylococcus aureus = settings: Concentration 32 ug.mL-1;; ASSAY_TEST Inhibition of Bacterial Growth; detection method Absorption (OD600); MEDIA CAMHB; plate type 384well; NBS; CORNING #3640; time 18 hr
Escherichia coli = settings: Concentration 32 ug.mL-1;; ASSAY_TEST Inhibition of Bacterial Growth; detection method Absorption (OD600); MEDIA CAMHB; plate type 384well; NBS; CORNING #3640; time 18 hr

Structure (SMILES) | Inhibition (Staphylococcus aureus) | Inhibition (Escherichia coli)
Cc1cc2nn(CC(=O)N3CCOCC3)c(=O)n2c(Nc2ccc(C)c(F)c2)n1 | 15.64% | -0.78%
COc1ccc(-c2cc3c4nnc(SCC(=O)Nc5ccc(C#N)cc5)n4ccn3n2)cc1 | -3.8% | -6.47%
CCCCOc1ccc(-c2cc3c4nnc(SCC(=O)N(CC)c5ccccc5)n4ccn3n2)cc1 | 7.98% | -2.57%
CCOc1ccc(-n2ccn3c(SCC(=O)Nc4ccccc4C(F)(F)F)nnc3c2=O)cc1 | 16.73% | 2.18%
O=C(Cn1nc2c(N3CCOCC3)nc3ccccc3n2c1=O)Nc1ccccc1Br | 3.23% | -2.52%
COc1cccc(-n2ccn3c(SCC(=O)c4ccc(OC)c(OC)c4)nnc3c2=O)c1 | 10.14% | 2.93%
CCOC(=O)c1cccc(NC(=O)CSc2nc3ccccc3n3c(C(C)C)nnc23)c1 | 7.87% | -1.12%
Cc1ccccc1Nc1cc(C)n2c(=O)n(CCOc3ccc(F)cc3)nc2n1 | 13.1% | -3.45%
O=C(Cn1nc2c(N3CCOCC3)nccn2c1=O)N1CCN(c2ccccc2F)CC1 | 14.68% | 2.59%
CC(C)c1nnc2c(SCC(=O)Nc3ccc(F)cc3F)nc3ccccc3n12 | 6.8% | 1.07%
CCc1nnc2c(SCC(=O)Nc3cc(Cl)ccc3OC)nc3ccccc3n12 | 7.98% | 4.84%
CCc1ccc(N(Cc2cccc(C)c2)S(=O)(=O)c2cccn3c(C)nnc23)cc1 | -11.31% | 0.34%
